# Measured values from PubChem BioAssay AID1259421 (Broad Institute, 2018).
# Several values for one entry are separate records, joined by “and”; a condition that tells them apart may be missing. Equal entries are not always repeated. Among all 6,400 compounds or so, about 610 (9.5%) were called active. No stated cut-off is given here; in the data, active means activity change below about -70%; inconclusive means no clear call, values can overlap the other calls; inactive means above that. Shown is part of a subset that was picked to be rich in actives. The source holds several records for some structures; these can differ, active in one and inactive in another.
# Test: Toxoplasma gondii ME49Luc growth in HeLa cells, luciferase, no IFN-y, primary screen (AID 1259421)
# Settings: T. gondii ME49Luc in HeLa, 72 h, stronger effect = lower value, concentration not given here
row,SMILES,"activity change, negative = inhibition"
1,CC(C)(C)N1CCC(c2ccccc2)(c2ccccc2)CC1,14.2% (inactive)
2,CCCCCCCCCCCCCCCC[n+]1ccccc1,-12.3% (inactive) and -82.5% (active)
3,C=C1CC2C3C=C(C)C4=CC(=O)CC[C@]4(C)C3CC[C@]2(C)[C@@]1(OC(C)=O)C(C)=O (some centres undefined),10.5% (inactive) and -22.4% (inactive)
4,COC(=O)c1ccc2c(C(=Nc3ccc(N(C)C(=O)CN4CCN(C)CC4)cc3)c3ccccc3)c(O)[nH]c2c1,-75.7% (active)
5,COc1ccc(-c2cc(=O)c3c(O)cc(O[C@@H]4O[C@H](CO[C@H]5O[C@H](C)[C@@H](O)[C@H](O)[C@@H]5O)[C@@H](O)[C@H](O)[C@H]4O)cc3o2)cc1O,14.7% (inactive)
6,CCCNC(C)C(=O)Nc1c(C)csc1C(=O)OC (centres undefined),20% (inactive)
7,O=c1cc(-c2ccccc2O)oc2cc(O)ccc12,190% (inactive)
8,CC(C)C[C@@H](C(=O)N[C@H](C(=O)OC1CCCC1)c1ccccc1)[C@H](O)C(=O)NO,-91.3% (active)
9,C[C@H]1CCO[C@H]2Cn3cc(C(=O)NCc4ccc(F)cc4F)c(=O)c(O)c3C(=O)N21,25.9% (inactive)
10,O=C(c1c(O)c2ccc(Cl)cc2[nH]c1=O)C1CC1,3.48% (inactive) and 5.32% (inactive)
11,NC(=O)c1ccc(I)c([N+](=O)[O-])c1,13.7% (inactive)
12,O=C(O)CN1C(=O)c2cccc3cccc(c23)C1=O,4.44% (inactive) and 1.05% (inactive)
13,CC1(C)Oc2ccc(C#N)cc2[C@H](N2CCCC2=O)[C@H]1O (racemic),17% (inactive)
14,COc1cc2nccc(Oc3ccc(NC(=O)NC4CC4)c(Cl)c3)c2cc1C(N)=O,6.94% (inactive) and -7.61% (inactive)
15,O=C(CCCN1CCC(O)(c2ccc(Cl)cc2)CC1)c1ccc(F)cc1,7.06% (inactive) and 15.9% (inactive)
16,CC(=O)NC[C@H]1CN(c2ccc(-c3ccc(CNCc4cn[nH]n4)cc3)c(F)c2)C(=O)O1,-34.7% (inactive)
17,NC(Cc1ccc(F)cc1)C(=O)O (centres undefined),2.32% (inactive)
18,CCn1c(=O)[nH]c2cc(Cl)c(Cl)cc21,-80.8% (active) and -78.6% (active)
19,CCCCN(Cc1ccc(C(=O)NO)cc1)C(=O)Nc1ccccc1,-84.4% (active)
20,CC(C)(C)c1ccc(-c2nc3ccccc3[nH]2)cc1,-87.4% (active)
21,CC(=O)Nc1ccc(S(=O)(=O)Nc2onc(C)c2C)cc1,6.51% (inactive)
22,CC(C)OC(=O)c1cn(Cc2c(F)cccc2F)c2sc(-c3ccc(NC(=O)C(C)C)cc3)c(CN(C)Cc3ccccc3)c2c1=O,-80.6% (active)
23,CC(=O)O[C@@H]1CC2C(C)(C)C(=O)CC[C@]2(C)C2CC[C@@]3(C)[C@H](c4ccoc4)OC(=O)C4OC43[C@@]21C (some centres undefined),21.5% (inactive)
24,CCCn1c(=O)c2[nH]c(C34CC5CC(CC3C5)C4)nc2n(CCC)c1=O,-9.56% (inactive)
25,CCOC(=O)[C@@H](N)Cc1ccc(-c2cc(O[C@H](c3ccc(Cl)cc3-n3ccc(C)n3)C(F)(F)F)nc(N)n2)cc1,-85% (active)

row,SMILES,"activity change, negative = inhibition"
1,CCCCCCOc1nsnc1C1=CCCN(C)C1,-26.8% (inactive)
2,CCCCCCCCCCCCCCCC(=O)C1C(=O)OC(CO)C1=O (centres undefined),6.7% (inactive)
3,Cc1c[nH]c(=O)n(CCCN2CCN(c3ccccc3OCC(F)(F)F)CC2)c1=O,2.85% (inactive) and 2.68% (inactive)
4,O=C(O[C@@H]1Cc2c(O)cc(O)cc2O[C@@H]1c1ccc(O)c(O)c1)c1cc(O)c(O)c(O)c1,-0.0246% (inactive)
5,COc1ccc([C@@H]2Sc3ccccc3NC(=O)[C@@H]2O)cc1,11.7% (inactive)
6,CC(=O)S[C@@H]1CC2=CC(=O)CC[C@]2(C)[C@H]2CC[C@@]3(C)[C@@H](CC[C@@]34CCC(=O)O4)[C@H]12,-13.5% (inactive) and -2.91% (inactive)
7,COc1cc(OC)c(NC(=O)Nc2cc(C)on2)cc1Cl,4.07% (inactive) and 26.1% (inactive)
8,Cc1c(N)cccc1Cn1ccc(OCCc2cccs2)cc1=O,1.77% (inactive)
9,CC1(C)O[C@H]2CC(=O)OC[C@]23[C@H]2CC[C@@]4(C)[C@H](c5ccoc5)OC(=O)[C@H]5O[C@]54[C@]2(C)C(=O)C[C@@H]13,7.46% (inactive)
10,COc1ccc(C(=O)NCc2cccnc2)cc1C(=O)NCc1cccnc1,7.12% (inactive)
11,O=C(O)c1ccc(Nc2ncc3c(n2)-c2ccc(Cl)cc2C(c2c(F)cccc2F)=NC3)cc1,-36.4% (inactive)
12,C=CC(=O)Nc1cccc(Nc2nc(Nc3ccc(Oc4ccnc(C(=O)NC)c4)cc3)ncc2F)c1,-38.8% (inactive)
13,CN1CCc2nc(C(=O)N[C@H]3C[C@H](C(=O)N(C)C)CC[C@@H]3NC(=O)C(=O)Nc3ccc(Cl)cn3)sc2C1,9.11% (inactive)
14,C=CCc1cccc(/C=N/NC(=O)CN2CCN(Cc3ccccc3)CC2)c1O,-76.9% (active) and 6.28% (inactive)
15,CCCCCCCCNC(C)C(O)c1ccc(SC(C)C)cc1 (centres undefined),-84.8% (active) and -78% (active) and 18.5% (inactive)
16,CC[C@@]1(O)C(=O)OCc2c1cc1n(c2=O)Cc2cc3cc(O)ccc3nc2-1,-73.3% (active) and -92.8% (active)
17,CCOC(=O)C1=CC2(CC)CCCN3CCc4c(n1c1ccccc41)C32 (centres undefined),23.3% (inactive)
18,C[C@@H]1O[C@@H](O[C@H]2[C@H](Oc3cc(O)c4c(=O)cc(-c5ccc(O)cc5)oc4c3)O[C@H](CO)[C@@H](O)[C@@H]2O)[C@H](O)[C@H](O)[C@H]1O,5.34% (inactive)
19,CCCCC[C@@H](O)[C@H]1C(=O)O[C@H](C)[C@@H](O)/C=C/C=C/C=C/C=C/C=C(\C)[C@@H](O)C[C@H](O)C[C@H](O)C[C@H](O)C[C@H](O)C[C@H](O)C[C@@H]1O,2.49% (inactive)
20,CC(CCCCC(=O)Nc1ccc(C(F)(F)F)cc1)NCCc1cnc[nH]1 (centres undefined),-0.447% (inactive) and -3.16% (inactive)
21,CC(C)OC(=O)[C@H](C)N[P@@](=O)(OC[C@H]1O[C@@H](n2ccc(=O)[nH]c2=O)[C@](C)(F)[C@@H]1O)Oc1ccccc1,5.02% (inactive) and 18.5% (inactive)
22,CCC1(C)OC(=O)N(C)C1=O (centres undefined),-5.39% (inactive)
23,CC1CCC(C(=O)N(c2cc(C#CC(C)(C)C)sc2C(=O)O)C2CCC(O)CC2)CC1 (centres undefined),16.2% (inactive)
24,NC(N)=NCCC[C@@H](N)C(=O)O,13.4% (inactive)
25,CC(C)c1ccc2c(c1)C(N1CCN(CCO)CC1)Cc1ccc(F)cc1S2 (centres undefined),-37.4% (inactive)

row,SMILES,"activity change, negative = inhibition"
1,Cc1cc(N2CCOCC2)ccc1Nc1nc(NC2CCCCC2)c2[nH]cnc2n1,-50.9% (inactive)
2,O=C(c1ccc(OCCN2CCCCC2)cc1)c1c(-c2ccc(O)cc2)sc2cc(O)ccc12,-9.78% (inactive) and -5.73% (inactive)
3,O=C(CN1C(=O)c2ccccc2S1(=O)=O)Nc1ccc(O)cc1,6.78% (inactive)
4,CCN(CC)c1ccc(C(=C2C=CC(=[N+](CC)CC)C=C2)c2ccccc2)cc1,-79.9% (active)
5,CNCC(=O)O,-1.68% (inactive)
6,Cc1sc[n+](CC(=O)c2ccccc2)c1C,60.9% (inactive)
7,CCNC(=O)CCC(N)C(=O)O (centres undefined),15.2% (inactive)
8,CCOC(=O)c1c(C)n(C)c2ccc(O)cc12,-6.15% (inactive) and 12.7% (inactive)
9,CCCSc1nc(N[C@@H]2C[C@@H]2c2ccc(F)c(F)c2)c2nnn([C@@H]3C[C@H](OCCO)[C@H](O)[C@H]3O)c2n1,5.35% (inactive)
10,Cc1c(C)c2c(c(C)c1OC(=O)CCC(=O)O)CC[C@@](C)(CCC[C@H](C)CCC[C@H](C)CCCC(C)C)O2,19.4% (inactive)
11,O=C(CCCCCCC(=O)Nc1cccnc1)NO,-92.1% (active)
12,COC(=O)C(CCCN=C(N)N)NC(=O)CCCc1c(-c2ccccc2)[nH]c2c(F)cc(F)cc12 (centres undefined),11.7% (inactive)
13,COc1ccc2nc([S@@](=O)Cc3ncc(C)c(OC)c3C)[nH]c2c1,-6.99% (inactive) and 19.3% (inactive)
14,COc1ccc2c(c1)OCC(Cc1ccc(OC)c(OC)c1)C2=O (centres undefined),-1.15% (inactive)
15,COc1ccc2c(c1)c1c3n2CCN(C)C3=NCC1,14.7% (inactive)
16,Cc1cccc(-c2[nH]ncc2-c2ccc3ncccc3n2)n1,-16% (inactive)
17,CC(=C(CCOP(=O)(O)O)SC(=O)c1ccccc1)N(C=O)Cc1cnc(C)nc1N,-0.0808% (inactive)
18,CC(C)c1c(C(=O)Nc2ccccc2)c(-c2ccccc2)c(-c2ccc(F)cc2)n1CC[C@@H](O)C[C@@H](O)CC(=O)O,9.33% (inactive)
19,COc1cc(O)c(C(=O)c2ccccc2)cc1O,6.03% (inactive)
20,C#C[C@]1(O)CC[C@@H]2C3[C@H](C)CC4=C(CCC(=O)C4)[C@H]3CC[C@@]21C (some centres undefined),5.27% (inactive)
21,COc1cc(Br)c(Nc2nc(-c3c(C)nc4ncccn34)cs2)c(Br)c1,13.9% (inactive)
22,CCn1c(N)c(C(=O)NC)c(=O)c2ccc(C#C[C@@](C)(O)COC)nc21,13.3% (inactive)
23,COc1ccc2c(Oc3ccc(NC(=O)c4c(C)n(CC(C)(C)O)n(-c5ccccc5)c4=O)nc3)ccnc2c1,-67.1% (inactive) and -82.5% (active)
24,O=C(O)c1c(Sc2ccccc2)c2cc(Cl)ccc2n1Cc1ccc(Cl)cc1,-5.44% (inactive) and 8.39% (inactive)
